TRPV1 agonist: activates the human vanilloid receptor TRPV1; TRPV1-expressing cells, Fluo-8 calcium influx, agonist mode; actives 0.19% (n = 320,000); Q8NER1; activation, % at 8.33 µM; AID 540275; in the data active = activation above about 80%; inconclusive = between about 30% and that limit; note: 0% is about no effect
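Fluo-8 calcium influx in TRPV1-expressing cells, kinetic read (ex 480/em 520 nm). Compound added and read 3 min for agonist activity, followed by capsaicin at EC20 final and 2 min further read for enhancement.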
D1 agonist: agonists of human D1 dopamine receptor. P21728. HEK293 T-REx D1 cells, calcium flux, agonist mode. activation, % at 2 µM. actives 1% (n = 360,000); in the data active = activation above about 30%; note: 0% is about no effect
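Agonism was scored from calcium flux recorded over 180 s (1 read/s) after pintool compound addition, following a 10-cycle baseline. Cells were inducible force-coupled HEK293 TREx D1, plated overnight at 30 C and loaded with no-wash calcium dye.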
TRPV1 potentiator: potentiators of human vanilloid receptor 1 (TRPV1). Q8NER1. TRPV1-expressing cells, Fluo-8 calcium influx, capsaicin EC20 potentiation. potentiation, % at 8.33 µM. actives 0.02% (n = 320,000); in the data active = potentiation above about 80%; inconclusive = between about 30% and that limit; note: 0% is about no effect
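Fluo-8 calcium influx in TRPV1-expressing cells, kinetic read (ex 480/em 520 nm). Compound added and read 3 min for agonist activity, followed by capsaicin at EC20 final and 2 min further read for enhancement.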
D1 PAM: potentiators of human D1 dopamine receptor; HEK293 TREx D1 cells, calcium flux, dopamine EC20 potentiation; potentiation, % at 10 µM; actives 0.036% (n = 360,000); in the data active = potentiation above about 30%; note: 0% is about no effect
D1 antag: human D1 dopamine receptor antagonism. P21728. HEK293 TREx D1 cells, calcium flux, dopamine EC80; hits give low values. activity change, negative = inhibition, % at 10 µM. actives 3.2% (n = 360,000). AID 504652; in the data active = activity change below about -30%; note: % is set by controls: 0 for no effect and ±100 for the full control effect
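Tetracycline-induced HEK293 T-REx cells with force-coupled D1 receptor were loaded with a no-wash calcium dye. Compound was added after a 10 s baseline and read kinetically for 180 s; EC80 dopamine was then added and calcium flux followed another 180 s.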
Starred values were filed as active, the others as inactive; ? = inconclusive; / = no result given. Sampled rows, rich in hits. Any-hit rate of the full collection: about 4.2%.

SMILES	TRPV1 agonist	D1 agonist	TRPV1 potentiator	D1 PAM	D1 antag
COc1ccccc1CN1CCC(CNC(=O)c2cnn(-c3ccc(Cl)cc3)c2C2CCN(C(=O)OC(C)(C)C)CC2)CC1	/	31*	/	-6	-1
CCOC(=O)c1c(NC(=O)c2cc3nc(-c4ccc(OC)cc4)cc(C(F)(F)F)n3n2)sc2c1CCC(C)C2 (stereo unspecified)	/	1	/	1	-25
CC(OC(=O)c1oc2ccccc2c1COc1ccccc1)C(N)=O (stereo unspecified)	-3	3	4	2	-8
CCN(CC)S(=O)(=O)c1ccc(C(=O)Nc2cc(C)cc(C)c2)cc1	?	4	-10	-8	-13
CN(C)c1ccc(/C=C2/SC(=O)N(CCN=C3NS(=O)(=O)c4ccccc43)C2=O)cc1	9	40*	-6	1	-16
CCOC(=O)c1c(C)n(C)c2ccc(OC)c(NC(=O)CCN3CCC(Cc4ccccc4)CC3)c12	15	9	7	-4	-36*
CCOc1ccc(NC(=O)CSc2nnc3c(C)cc4ccccc4n23)cc1	/	1	/	-3	6
CC(=O)Nc1ccc(S(=O)(=O)N2CCN=C2SCc2ccc([N+](=O)[O-])cc2)cc1	1	18	-21	-9	-65*
Cc1ccc(C2=NN(C(=O)C3CCCO3)C(c3ccco3)C2)cc1 (stereo unspecified)	1	6	2	4	2
O=C(Nc1ccnn1C1CCN(Cc2cc3ccccc3[nH]2)CC1)C1CCOC1 (stereo unspecified)	-3	10	10	-9	-32*
CCCCCCN1CC(O)=C(c2ccccc2)C1=N	-1	0	3	-2	4
CN1CCN(c2ccc(NC(=S)NC(=O)c3cccc4c(Br)cccc34)cc2)CC1	-2	3	15	-9	-37*
CCOc1ccc(C(C)=O)cc1CSc1nnnn1-c1ccc(O)cc1	6	14	1	-10	-22
CCOc1ccc(NC(=O)c2c(Nc3ccc(OC)cc3OC)sc(C(=O)c3ccc(Cl)cc3)c2N)cc1	/	49*	/	-1	-25
COC(=O)C1=C(C)N(Cc2ccccc2)C(=NCC(C)C)N[C@H]1c1cccc(F)c1	12	82*	14	-5	-41*
OC(CNCC1CCCO1)Cn1c2ccc(Cl)cc2c2cc(Cl)ccc21 (stereo unspecified)	5	28	4	-13	-32*
Cc1ccc(/C=C/C(=O)c2c(C)nc3ccccn23)cc1	24	-1	-1	-1	-71*
Cc1cc(C)c(-c2csc(NC(=O)C3=COCCO3)n2)c(C)c1	-4	12	-13	-4	-30*
COc1cccc(C(=O)c2c[nH]c(C(=O)NCc3cccnc3)c2)c1	1	4	11	-4	-14
Cc1ccc(NC(=O)CCCn2c(=O)c3cccn3c3cccnc32)c(C)c1	/	1	/	-1	0
CCOC(=O)CC1C(=O)NCCN1c1nc2c(C)cccn2c(=O)c1/C=C1\SC(=S)N(CC(C)C)C1=O (stereo unspecified)	14	111*	-5	-5	-15
O=C(Nc1nc2c(s1)CCCC2)c1cc(-c2ccncc2)nc2ccccc12	2	1	20	-4	0
CCn1cc2nc(SCC(=O)Nc3ccccc3F)n(Cc3ccc(C)cc3)c(=O)c2n1	/	7	/	-1	-1
Cn1nnnc1SCCNC(=O)C1CCC(=O)N(CCc2ccccc2)C1 (stereo unspecified)	0	1	3	-1	11
COCCN(Cc1cc2cccc(C)c2[nH]c1=O)C(=O)c1ccccc1	-2	-3	3	-3	1
SMILES	TRPV1 agonist	D1 agonist	TRPV1 potentiator	D1 PAM	D1 antag
CCOc1ccc(/C=C/C(=O)NCCc2ccc(OC)c(OC)c2)cc1	14	3	-3	3	-25
Cc1c2cnn(CC(=O)NCCc3ccccc3)c(=O)c2c(C)n1Cc1ccccc1Cl	/	2	/	-4	-6
CC1CCCN(S(=O)(=O)c2cc3c(cc2Cl)NC(=O)CO3)C1 (stereo unspecified)	/	1	/	0	-5
CCOc1ccc(Cn2c(CNS(=O)(=O)c3ccc(Cl)s3)nc3cccnc32)cc1	/	1	/	0	22
CCn1c2ccccc2c2cc(NC(=O)c3coc(=O)c(Br)c3)ccc21	3	15	10	-5	-32*
c1ccc(COc2ccc(OCCCCN3CCCCC3)cc2)cc1	0	42*	9	-5	-35*
Nc1nc(N2CCCCC2)c(C=O)c(N2CCCCC2)n1	2	2	-1	-5	-36*

Screening data: PubChem BioAssay, National Center for Advancing Translational Sciences (NCATS)
